Assay results published in article PMC7819943, “Rice protein-binding microarrays: a tool to detect cis-acting elements near promoter regions in rice”.
Whole data set: some 39,000 sequences, median “fluorescence intensity (a.u.)” near 4,300, cut for the highest 2% near 39,000. Shown is part of a subset that was picked to be rich in the highest values.

What follows are sequences tested against T1, OsSMF1 (Oryza sativa, UniProt Q6ZLB0 1-436) (assay: protein-binding microarray (RPBM); PBS, 2% BSA, 51.3 ng/ul salmon testes DNA, 50 uM zinc acetate, 200 nM TF, 25 C, 1 h; high values mean tight binding). Conditions: protein: recombinant; tags: N-terminal polyhistidine and DsRed monomer fusion (pET32a); chain copies: 2; label: CyDye5-dUTP incorporated in the synthesized complementary strand; 3' TTTTT single-stranded linker to array surface; dsDNA, one strand shown.
T1 sequence: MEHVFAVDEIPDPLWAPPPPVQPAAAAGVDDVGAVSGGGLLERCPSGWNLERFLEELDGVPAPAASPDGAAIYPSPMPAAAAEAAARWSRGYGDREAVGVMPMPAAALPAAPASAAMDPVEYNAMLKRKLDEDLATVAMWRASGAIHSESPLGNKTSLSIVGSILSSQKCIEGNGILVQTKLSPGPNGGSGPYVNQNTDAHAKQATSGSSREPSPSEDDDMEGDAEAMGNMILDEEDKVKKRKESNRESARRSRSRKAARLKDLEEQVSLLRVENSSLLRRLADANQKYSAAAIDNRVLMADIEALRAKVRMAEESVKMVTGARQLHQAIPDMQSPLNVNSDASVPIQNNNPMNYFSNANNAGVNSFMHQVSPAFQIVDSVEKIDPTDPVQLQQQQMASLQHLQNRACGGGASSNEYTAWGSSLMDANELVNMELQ
In short: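 Polyhistidine-tagged DsRed fusions of transcription factors, joined at the N-terminus, were expressed in E. coli BL21-CodonPlus and isolated on Ni–NTA. They were incubated at 200 nM for 1 h at 25 °C on a custom Agilent array, double-stranded and BSA-blocked, in PBS with 2% BSA, salmon testes DNA and 50 µM zinc acetate. The binding signal is per-feature fluorescence intensity (arbitrary units) read on an Axon 4000B scanner after washing.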

Question: How did the binding signal turn out when “TGGTAAGGTTGAAAATGGCATCAAAGTGAACAGGCCCTCACGGAGTCACCTAGTGCAG” was run?
Answer: 22200 fluorescence intensity (a.u.)

Question: Which binding signal does the source give for “TCCTTTGGAACATAAAAGTGACGTAGGCATGCAAATTTGTCGGAGTCACCTAGTGCAG” here?
Answer: 13700 fluorescence intensity (a.u.)

Question: With “AGCAGACTCCACGTCGTCACCAACTTCCTTCCTCCTGGTCCGGAGTCACCTAGTGCAG” as the sequence, how does the binding signal read?
Answer: 11300 fluorescence intensity (a.u.)

Question: Which binding signal does the source give for “GCTCCCTCGACGACCTCGTCAAGTCCCTCCGCGCCGACCCCGGAGTCACCTAGTGCAG” here?
Answer: 4170 fluorescence intensity (a.u.)

Question: Which binding signal does the source give for “CAAGTGGGGACAGCGCCACGTGCGCGCTCGCTCTTCTCCACGGAGTCACCTAGTGCAG” here?
Answer: 11500 fluorescence intensity (a.u.)

Question: Which binding signal does the source give for “ATCAGCTAAGGCCAATCGGTGGATTACACACATTGGGTTCCGGAGTCACCTAGTGCAG” here?
Answer: 47600 fluorescence intensity (a.u.)

Question: How did the binding signal turn out when “GGTGCCCTAATAAGTACGGTGGTTGAACATTACACAATTCCGGAGTCACCTAGTGCAG” was run?
Answer: 3770 fluorescence intensity (a.u.)

Question: For “ACCGGGTTCCACATGTCATACACACATTACGTCTTGGAGTCGGAGTCACCTAGTGCAG”, which binding signal is on record?
Answer: 4450 fluorescence intensity (a.u.)

Question: How did the binding signal turn out when “CCGGTCGGTACTAGTTCGGGGCGTGACACATGGTAGTTATCGGAGTCACCTAGTGCAG” was run?
Answer: 4000 fluorescence intensity (a.u.)

Question: How did the binding signal turn out when “ACACCCGTCCGTCCCGTCTCGTTCTGCGCCGTCTCGCCGGCGGAGTCACCTAGTGCAG” was run?
Answer: 18700 fluorescence intensity (a.u.)

Question: With “GGGCGGAGCGGGGCGGAGGGAGAGGAGGGAGAGGAGGGAGCGGAGTCACCTAGTGCAG” as the sequence, how does the binding signal read?
Answer: 4920 fluorescence intensity (a.u.)

Question: “GGTTGGTATTAACCGCTGATGGTGAATGCCAACCTCAGAACGGAGTCACCTAGTGCAG” was tested. Which binding signal did it give?
Answer: 51200 fluorescence intensity (a.u.)

Question: How did the binding signal turn out when “CGGCTTACGGCCGCCTGTCGGGGAAGATGACTCCCTCTTCCGGAGTCACCTAGTGCAG” was run?
Answer: 5050 fluorescence intensity (a.u.)

Question: With “GACCAAACCTCCAATTAACAAGGTAGTTTAACACACATCACGGAGTCACCTAGTGCAG” as the sequence, how does the binding signal read?
Answer: 16100 fluorescence intensity (a.u.)

Question: For “AAAGTAGTTTCTGCACGTAAATCGGACGCTGACGTCAGCGCGGAGTCACCTAGTGCAG”, which binding signal is on record?
Answer: 36600 fluorescence intensity (a.u.)

Question: How did the binding signal turn out when “CCGGATATGTTCTCGTAGTTTATATACGTTCATGATGACACGGAGTCACCTAGTGCAG” was run?
Answer: 3450 fluorescence intensity (a.u.)

Question: “TTGAAATGTTTAAGTTGTTTTAAAATTATTCTATATATTTCGGAGTCACCTAGTGCAG” was tested. Which binding signal did it give?
Answer: 37800 fluorescence intensity (a.u.)

Question: How did the binding signal turn out when “ACTATTGTTTGGTAGTAAAATTGATAATTAAATGACTATACGGAGTCACCTAGTGCAG” was run?
Answer: 40900 fluorescence intensity (a.u.)

Question: “TGGGCCCACCCCTCCACTCGCCCTCCTCTTCCCGCCACGTCGGAGTCACCTAGTGCAG” was tested. Which binding signal did it give?
Answer: 6190 fluorescence intensity (a.u.)

Question: Which binding signal does the source give for “TACAAGTATAAAACTTTAGATACGTGGGATTAACACGTCACGGAGTCACCTAGTGCAG” here?
Answer: 6470 fluorescence intensity (a.u.)

Question: Which binding signal does the source give for “GTTTGGGGTTTCTTTCCTGCCTCGTGAGCTGACGCCGGTGCGGAGTCACCTAGTGCAG” here?
Answer: 4080 fluorescence intensity (a.u.)

Question: Which binding signal does the source give for “AGCACTACTCCAACGCAGCAACCAACACGTACCTCCACATCGGAGTCACCTAGTGCAG” here?
Answer: 6420 fluorescence intensity (a.u.)

Question: For “CGCATCGCATCTATGACTGGAGAGTGTATCTTTGCTTGCACGGAGTCACCTAGTGCAG”, which binding signal is on record?
Answer: 3180 fluorescence intensity (a.u.)

Question: For “GGGCCCAGCAGGTTCCTAGTAGACTTCGTCGTAGTGGGACCGGAGTCACCTAGTGCAG”, which binding signal is on record?
Answer: 8310 fluorescence intensity (a.u.)

Question: For “AGAAAAGAAAACGCGGCAATAAACAATGACACGGCCTGTCCGGAGTCACCTAGTGCAG”, which binding signal is on record?
Answer: 4200 fluorescence intensity (a.u.)

Question: “GGTAGCTGATACAGGTATGCAGACGAAAGATCACACCTATCGGAGTCACCTAGTGCAG” was tested. Which binding signal did it give?
Answer: 32500 fluorescence intensity (a.u.)

Question: With “GATGCAAAGAGAGCTACTAGCTGAGTTGGATGGAATTAACCGGAGTCACCTAGTGCAG” as the sequence, how does the binding signal read?
Answer: 5550 fluorescence intensity (a.u.)

Question: Which binding signal does the source give for “AACACCAATCACCACGTACGCCGACCAACCCCATCCACCCCGGAGTCACCTAGTGCAG” here?
Answer: 6870 fluorescence intensity (a.u.)

Question: With “AGTGCCACTTAAGCGCCACATCAACGCCACATGGAAAGAACGGAGTCACCTAGTGCAG” as the sequence, how does the binding signal read?
Answer: 4210 fluorescence intensity (a.u.)

Question: With “CTTTGGCTTTTAGCCATAGACTTTGATCCATGAGTTAGAACGGAGTCACCTAGTGCAG” as the sequence, how does the binding signal read?
Answer: 40900 fluorescence intensity (a.u.)

Question: Which binding signal does the source give for “ACAGCGTAGGCTTTTCTTTCACGTCACCACGCGTACGCGACGGAGTCACCTAGTGCAG” here?
Answer: 6560 fluorescence intensity (a.u.)

Question: “AAGATCATCACAATTCATCACTCACAACCACATCACATCCCGGAGTCACCTAGTGCAG” was tested. Which binding signal did it give?
Answer: 3260 fluorescence intensity (a.u.)

Question: With “TCCCGTGCAGCCGTGGCAGCCGCGCGCTGCTCGAGTCCGGCGGAGTCACCTAGTGCAG” as the sequence, how does the binding signal read?
Answer: 4470 fluorescence intensity (a.u.)

Question: How did the binding signal turn out when “AGCTCAGCTCTCTCTGCTCTGCTCTTTGCTCGATAACGACCGGAGTCACCTAGTGCAG” was run?
Answer: 33600 fluorescence intensity (a.u.)

Question: “ACAAGCCACGTAGGCGCCACGTCAGCCAAAACCGCCTTCACGGAGTCACCTAGTGCAG” was tested. Which binding signal did it give?
Answer: 44100 fluorescence intensity (a.u.)

Question: “GTGTTCGACGAAATGCCAACAAGGAACGTGGTGGCGTGGACGGAGTCACCTAGTGCAG” was tested. Which binding signal did it give?
Answer: 3500 fluorescence intensity (a.u.)

Question: Which binding signal does the source give for “GTTACATACTGTGATAGTTTGTTTAATGCTAAATCTAGTACGGAGTCACCTAGTGCAG” here?
Answer: 43300 fluorescence intensity (a.u.)

Question: With “TTTGATGCTGATTATAGGAAAATGTAAATGTTTCTATATACGGAGTCACCTAGTGCAG” as the sequence, how does the binding signal read?
Answer: 39500 fluorescence intensity (a.u.)

Question: “GAATCAGTAAATAAAGCGCTAGGTTTAATGATGTCATGGACGGAGTCACCTAGTGCAG” was tested. Which binding signal did it give?
Answer: 6840 fluorescence intensity (a.u.)

Question: With “GACATGTAGGACCCACGTGAGTCAATGACACGTGGGTCAGCGGAGTCACCTAGTGCAG” as the sequence, how does the binding signal read?
Answer: 23800 fluorescence intensity (a.u.)

Question: With “GAGATCGAACATCGATGCAGCCCCGCGTCAGGTGCCAAGTCGGAGTCACCTAGTGCAG” as the sequence, how does the binding signal read?
Answer: 3510 fluorescence intensity (a.u.)

Question: “TTCATTGACCGAGAACGATAGCACGCATCACATCAGCATCCGGAGTCACCTAGTGCAG” was tested. Which binding signal did it give?
Answer: 3250 fluorescence intensity (a.u.)
